Test results published in PubChem BioAssay (NCATS).
Records with an inconclusive call do not appear. Calls of active or inactive are those of the source. Calls follow the shape of the dose curve; as a rule, active = well fitted cell-killing curve with a large enough effect; inconclusive = small, poorly fitted or top-dose-only effect; inactive = flat fitted curve, though single readings scatter. Bridge positions count the residues as written; N and C are the ends. Square brackets hold non-standard residues; d marks the D form. Side chains are listed from the residue outwards. Peptide text beside a SMILES is read from it. * marks the point of attachment. Phg(4-OMe) = COc1ccc([C@H](N)C(=O)O)cc1; d(aIle) = CC[C@H](C)[C@@H](N)C(=O)O; d(aThr) = C[C@@H](O)[C@@H](N)C(=O)O; NMeF = CN[C@@H](Cc1ccccc1)C(=O)O; Isobutyryl = CC(C)C(=O)*; Hexanoyl = CCCCCC(=O)*

Assay: OV-SAHO Cancer Cell Toxicity qHTS against the NCATS CANVASS Library (AID 1347348); also: nearly all actives have a fitted effect of over 55% in size
Settings: OV-SAHO viability, CellTiter-Glo luminescence, 72 h; series mostly up to 38.3 µM; activity change, negative = cytotoxicity: at the top concentration
Description: Natural products and their derivatives continue to be wellsprings of nascent therapeutic potential. However, many laboratories have limited resources for biological evaluation, leaving their previously isolated or synthesized compounds largely or completely untested. To address this issue, the Canvass library of natural products was assembled (https://tripod.nih.gov/canvass), in collaboration with academic and industry researchers, for quantitative high-throughput screening (qHTS) across a diverse set of cell-based and biochemical assays. The pure (>85% purity by liquid chromatography/mass spectrometry [LC/MS]) Canvass library of 346 natural products were submitted by 45 academic laboratories and companies around the world. We collected pure natural products to circumvent deconvolution and structure elucidation due to time and resource limitations. The library was formatted into 1536-well plates and evaluated in 50 qHTS (in an 11-pnt concentration series) bioassays with broad scope of disease-relevant mechanisms. The resulting data set from 50 different assays was then systematically analyzed to identify overall trends and specific natural products with interesting biological activities. Reported herein are the results of each individual qHTS and their corresponding assay protocol. National Center for Advancing Translational Sciences (NCATS), Rockville, MD National Institute of Health (NIH), Bethesda, Maryland
Cancer Cell Toxicity protocol for cell lines COV-362, OV-KATE, OV-SAHO, UWB1.289, UWB1.289-WTBRCA1, HEK-293, HPAF-II, Panc-1005, SW1088, or U-118MG. 1. In a 1536 well, white solid bottom tissue culture plates (Corning 7494), corresponding cells (COV-362, OV-KATE, OV-SAHO, UWB1.289, UWB1.289-WTBRCA1, HEK-293, HPAF-II, Panc-1005, SW1088, or U-118MG) were dispensed in each well at a final concentration of 1000 cells / well (6uL volume) using the Multidrop Combi (Thermo Fisher Scientific) dispenser. 2. The plates were incubated for 4 hours at 37 degrees C/5% CO2/95% Rh. 3. Compounds were pin transferred (~23nL volume) via Wako Pin-tool (Wako Automation, Richmond VA) equipped with a 1536 pin head. The assay plates were treated with compounds in an 11-pnt concentration series with a final concentration range of […] to 85uM. 4. Bortezomib was used as a single dose control (0.5mM column 4, rows 1 - 32) at a final concentration of 1.9uM and as a 16pnt titration (1mM; 1:2 dilution; 16-points; n = 2; column 3, rows 1 - 32) with final concentration range of 0.1nM - 3.8uM. 5. The assay plates were incubated for 72 hours at 37 degrees C/5% CO2/95% Rh. 6. 3uL CellTiter-Glo detection reagent was then added to the plates (columns 2 - 48, rows 1 - 32) and incubated at room temperature for additional 15min. 7. Luminescence signal was acquired via the ViewLux plate reader (PerkinElmer) using a clear filter, 2 second exposure and 2x binning settings.
% is scaled to controls: 0 for no effect and ±100 for the full control effect; potency is read from the fitted curve at half-maximal effect.

SMILES	activity change, negative = cytotoxicity	Potency
C=C(Cl)[C@](Cl)(CBr)CC[C@@H](Br)C(C)(C)Cl	-8.75% (inactive)	
CO[C@@H](C[C@@H](C)[C@@H](O)/C=C/C=C/CNC(=O)C(C)(C)[C@H](O)\C(C)=C/C=C\C=C\Cc1cnco1)[C@]1(O)[C@@H](C)C(=O)N(C)[C@@]12COC2=O	0.974% (inactive)	
C[C@@]12CCC[C@@](C)(C(=O)O)[C@H]1CC[C@@]13C[C@@H](CC[C@H]12)[C@](C)(O)C3	-5.18% (inactive)	
CC[C@H](C)[C@H]1NC(=O)[C@@H](NC(=O)C(C)C)[C@@H](C)OC(=O)[C@H](COC(=O)CNC(C)=O)NC(=O)[C@@H]([C@@H](C)O)NC(=O)[C@H](Cc2ccccc2)N(C)C(=O)[C@H](c2ccc(OC)cc2)NC1=O (Isobutyryl-T[d(aIle)][Phg(4-OMe)][NMeF][d(aThr)]S([Gly-Ac]); ester 1-C)	-17.6% (inactive)	
COC12OC1(C13OC1(OC)C(=O)c1cc4cc(C)oc(=O)c4c(O)c1C3O)C(O)c1c(cc3cc(C)oc(=O)c3c1O)C2=O (stereo not given)	-0.478% (inactive)	
C=C[C@]1(C)CC[C@@H]([C@H](C)C(=O)CC=C(C)C)O1	0.191% (inactive)	
C=CC(CCCCC)C1C(=O)NC(=O)C1C(=O)C1C2C(C)CC(C(=O)O)CC2CC1(O)C(=O)/C=C/C (stereo not given)	0.481% (inactive)	
C/C(=C\[C@H](C)C(=O)/C=C/CC1CC(=O)NC(=O)C1)[C@@H]1OC(=O)/C=C/CC/C=C/C[C@@H](O)[C@@H]1C		2.11 µM (active)
C=C(C)C(=O)O[C@H]1C[C@@]2(C)OC(=CC2=O)/C(C)=C\[C@H]2OC(=O)C(=C)[C@H]12		5.29 µM (active)
CCCCCC(=O)N[C@@H](CC(C)C)C(=O)N[C@H](C=O)CCC(=O)O (Hexanoyl-Leu-Glu-aldehyde)	-10.4% (inactive)	
CC(CCC[C@]1(C)C(=O)C=C[C@@]23C[C@]4(C)O[C@@H](C[C@@H]4[C@H]2O)C31)C(=O)O (stereo not given in full)	4.14% (inactive)	
COC(=O)[C@@]12Oc3cccc(O)c3C(O)=C1C(=O)C[C@H](C)[C@H]2O	-11.7% [at 76 µM] (inactive)	
C=C[C@@]1(C)CC[C@@H]([C@H](C)C(C)=O)O1	-11.8% (inactive)	
C[C@H](c1cnc(N)[nH]1)c1ccc(O)c2[nH]cc(-c3cnc(-c4c[nH]c5ccccc45)c(=O)[nH]3)c12	-20.4% (inactive)	
CC(C)=CCCC(C)(O)[C@H]1CC=C(C)C(O)C1 (stereo not given in full)	-14.7% (inactive)	
C=CC(C)(C)C(=O)[C@@H](C)[C@@H]1CC[C@@](C)(C=C)O1	-0.943% (inactive)	
COc1ccc([C@@H]2c3cc4c(cc3C[C@H](C)C2C)OCO4)cc1OC (stereo not given in full)	-20.3% (inactive)	
COc1ccc([C@@H]2c3cc4c(cc3C(=O)C(C)C2C)OCO4)cc1OC (stereo not given in full)	-1.41% (inactive)	
[C-]#[N+][C@@]12C(=O)[C@@H]3[C@@H](O[C@@]4(C(=O)N(C)c5cccc1c54)C3(C)C)C(=O)[C@@]2(C)C=C	0% (inactive)	
C[C@@]12CCC[C@@](C)(C(=O)OP(=O)(O)OC[C@H]3O[C@@H](n4cnc5c(N)ncnc54)[C@H](O)[C@@H]3O)[C@H]1C[C@@H](O)[C@@]13C[C@@H](CC[C@@H]21)[C@](C)(O)C3	-0.391% (inactive)	

SMILES	activity change, negative = cytotoxicity	Potency
O=C1CC(c2ccc(O)cc2)Oc2cc(O)ccc21 (stereo not given)	-12.6% (inactive)	
O=c1cc(-c2ccc(O)c(O)c2)oc2cc(O[C@@H]3O[C@H](CO)[C@@H](O)[C@H](O)[C@H]3O)cc(O)c12		16.7 µM (active)
C/C=C(/C)c1c(Cl)c(O)c(C)c2c1Oc1c(Cl)c(O)c(Cl)c(C)c1C(=O)O2	-23.9% (inactive)	
C/C=C1/C2=CCCN3C(=O)O[C@H]([C@H]1O)[C@H]23	-18.7% (inactive)	
COc1cc2c(c(O)c1O)C(=O)c1c(coc1C)C2=O		4.2 µM (active)
O=C1c2c(O)cc(O)cc2OC(c2ccc(O)cc2)C1O (stereo not given)	0% (inactive)	
O=C1CC(c2ccc(O)cc2)Oc2ccccc21 (stereo not given)		13.3 µM (active)
C[C@@]12CCC[C@@](C)(C(=O)O)[C@H]1C[C@@H](O)[C@@]13C[C@@H](CC[C@@H]21)[C@](C)(O)C3	-8.27% (inactive)	
C[C@@]1(CCC(=O)Nc2c(O)ccc(C(=O)O)c2O)C(=O)C=C[C@]23C[C@H]4C[C@H](O[C@@]4(C)C2)C31 (stereo not given in full)	-11.4% (inactive)	
O=C1CC(c2ccc(O)cc2)Oc2cc(O)cc(O)c21 (stereo not given)	5.11% (inactive)	
C/C=C/[C@H]1[C@H]2C(=O)c3c(O)c(C)c(O)c(C)c3[C@]1(C(=O)O)C(=O)C=C2C	-8.12% (inactive)	
CC(=O)c1c(C)cc2c(c1O)C(=O)c1c(O)cc(O)cc1C2=O	0.574% (inactive)	
COc1ccc([C@@H]2c3cc4c(cc3C(=O)[C@H](C)C2C)OCO4)cc1OC (stereo not given in full)	-20.5% (inactive)	
C=C1C[C@]23C=CC(=O)[C@@](C)(CCCC(C)C(=O)N[C@@H](CO)C(=O)O)[C@@H]2C[C@@H]1CC3 (stereo not given in full)	3.92% (inactive)	
O=Cc1ccc2n1C[C@]1(OC2)O[C@H](CO)[C@@H](O)[C@@H]1O	-7.27% (inactive)	
CC(C)=CC[C@H]1C[C@@]2(CC=C(C)C)C(=O)[C@](CC=C(C)C)(C(=O)C(C(=O)c3ccccc3)=C2O)C1(C)C		14.9 µM (active)
CCC(=O)N[C@@H](C[C@H](C)C(Cl)(Cl)Cl)C(=O)N1C(=O)C=C(OC)[C@@H]1CC(C)C	-20.9% (inactive)	
CCC(C)=C1OC(=O)[C@H](C)[C@H](O)[C@H](Cc2cccnc2)NC(=O)C(NC(=O)c2ncccc2O)C(C)OC1=O (stereo not given in full)	-10.5% (inactive)	
C[C@]12CCC[C@](C)(C(=O)O)[C@@H]1CC[C@@]1(C)c3cocc3CC[C@H]21	-14.4% (inactive)	
C[C@H]1CCC2(OC1)O[C@H]1C[C@H]3[C@@H]4CC(=O)[C@]5(O)C[C@H](O)CC[C@@]5(C)[C@H]4CC[C@@]3(C)[C@H]1[C@H]2C (stereo not given in full)	-13% (inactive)	
